Data on 8 compounds can be found in PubChem BioAssay (Tox21).

Results filed as inconclusive are left out. A structure can be active in one record and inactive in another. Activity calls are given as the source filed them. Unless noted, calls follow the shape of the full dose curve.

The nature of experiment [1]: Nuclear factor erythroid 2-related factor 2/antioxidant responsive element (Nrf2/ARE) small molecule agonists: qHTS cell viability counter screen in human keratinocytes (AID 1919968; active = well fitted curve in the direction sought with a large enough effect in the repeat runs; an effect the other way counts as inactive or inconclusive; also: nearly all actives have a fitted effect of over 55% in size). Summed up:
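Seed 1,500 KeratinoSens cells per well, then incubate 5 h at 37 C/5% CO2. Add compounds in DMSO and incubate 23 h. Add CellTiter-Fluor, wait 1 h and read fluorescence.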
Background: In qHTS, concentration-response curves come from the screen itself.

Experiment [2] in a line: Nuclear factor erythroid 2-related factor 2/antioxidant responsive element (Nrf2/ARE) small molecule agonists: luciferase reporter gene qHTS assay in human keratinocytes (AID 1919969). Also: nearly all actives have a fitted effect of over 35% in size. Also: potency is read from the fitted curve at half-maximal effect.
Experiment [3] has as its target Gonadotropin-releasing hormone receptor (Homo sapiens) (UniProt P30968). Nature of the experiment: Human gonadotropin-releasing hormone receptor (GnRHR) small molecule agonists, calcium flux assay in GnRHR-HEK293 cells (AID 1920063). Also: nearly all actives have a fitted effect of over 35% in size. Summed up: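 Cells: HEK293 stably expressing human GnRHR. Steps: overnight (18 h) culture, 1 h calcium dye loading at 37 C, compound addition, kinetic fluorescence read at 480/540 nm. Each compound tested at 15 concentrations in triplicate.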

Experiment [4] deals with KiSS-1 receptor (Homo sapiens) (UniProt Q969F8). The experiment in a line: Human kisspeptin (KISS1R) small molecule agonists, calcium flux assay in KISS1R-HEK293 cells (AID 1920064; active = well fitted curve in the direction sought with a large enough effect in the repeat runs; an effect the other way counts as inactive or inconclusive). Summed up:
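Cells plated and incubated 18 h; dye added, 1 h at 37 C; compounds in DMSO pinned in; signal read at 480/540 nm every second for 3 min. Each compound tested at 15 concentrations in triplicate.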
(Calcium assays in cells follow changes in intracellular calcium, usually with a dye or a luminescent sensor.)

Experiment [5] is described as follows: G protein-coupled receptor (GPCR) small molecule agonists, calcium flux assay: HEK293 wild type cell line counter screen (AID 1920065). Summed up: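 Counter-screen of the Tox21 10K library for non-specific calcium release: dye-loaded cells received compounds in DMSO and were monitored by kinetic fluorescence (480/540 nm, 3 min). Fifteen concentrations, run in triplicate.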

Experiment [6] in a line: p53 small molecule agonists, cell-based qHTS assay with human liver microsomes (AID 1963577).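 Also: p53 response element beta-lactamase reporter cells with liver microsomes plus NADPH.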 In a few lines: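 p53RE-bla cells; 5 h settle, 37 C/5% CO2; cpd + HLM 0.5 mg/mL + NADPH 0.5 mg/mL (final); 16 h 37 C; LiveBLAzer 2 h RT dark; fluorescence readout.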
Experiment [7] in a line: p53 small molecule agonists, cell-based qHTS assay with rat liver microsomes (AID 1963578). In a few lines: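 Rat liver microsome activation: microsomes 0.5 mg/mL, NADPH 0.5 mg/mL final; p53RE-bla cells, 16 h 37 C; LiveBLAzer readout, 2 h RT dark.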
Experiment [8] in a line: p53 small molecule agonists, cell-based qHTS assay with human liver microsomes: qHTS cell viability counter screen (AID 1963579). Also: nearly all actives have a fitted effect of over 45% in size. Summed up:
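Luminescent CellTiter-Glo read-out, 30 min at room temperature, gauged cytotoxicity in p53RE-bla cells exposed 16 h at 37 C to DMSO-dissolved compounds with metabolic activation by human liver microsomes and NADPH, each 0.5 mg/mL final.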

Experiment [9] is described as follows: p53 small molecule agonists, cell-based qHTS assay with rat liver microsomes: qHTS cell viability counter screen (AID 1963580). Also: nearly all actives have a fitted effect of over 45% in size. In a few lines: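 p53RE-bla HCT-116 cells were exposed 16 h at 37 C to compounds with rat liver microsomes (0.5 mg/mL) and NADPH (0.5 mg/mL). Viability was measured in the same wells as ATP content by CellTiter-Glo luminescence.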

Experiment [10] is described as follows: p53 small molecule agonists, cell-based qHTS assay: qHTS cell viability counter screen (AID 1963581). Also: nearly all actives have a fitted effect of over 45% in size. In a few lines: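 Cells: HCT-116 with p53 response element-driven beta-lactamase. Treatment: 16 h, 37 C, compounds in DMSO. Read: CellTiter-Glo luminescence after 30 min RT.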
Experiment [11] is described as follows: p53 small molecule agonists, cell-based qHTS assay (AID 1963582; active = well fitted activation curve with a large enough effect in the signal ratio in the repeat runs, not every such curve was filed as active; the % refers to the signal ratio). Summed up: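 Quantitative HTS in p53RE-bla cells: after a 5 h settling period, compounds delivered in DMSO were left on cells for 16 h at 37 C, and reporter induction was measured as fluorescence following 2 h substrate loading.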
The target of experiment [12] is 5-hydroxytryptamine receptor 2A (Homo sapiens) (UniProt P28223). Nature of the experiment: 5-hydroxytryptamine receptor 2A (HTR2A) small molecule antagonists, cell-based qHTS assay (AID 1963586). Also: nearly all actives have a fitted effect of over 45% in size. In a few lines:
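Antagonist-mode intracellular calcium assay: DOI (4 nM) added after 5 min compound pre-incubation at room temperature to dye-loaded HTR2A-CHO cells. Fluorescence followed for 3 min, sampled every second.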

For experiment [13] the target is unchanged. The experiment in a line: 5-hydroxytryptamine receptor 2A (HTR2A) small molecule agonists, cell-based qHTS assay (AID 1963587). Also: nearly all actives have a fitted effect of over 30% in size. In a few lines:
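CHO cells stably expressing human HTR2A, plated 18 h, loaded with calcium dye 1 h at 37 C. Agonist mode: compounds added and intracellular calcium fluorescence recorded kinetically for 2 min at 1 sec intervals.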

Experiment [14] concerns the target Muscarinic acetylcholine receptor M1 (Homo sapiens) (UniProt P11229). The experiment in a line: Cholinergic receptor muscarinic 1 (CHRM1) small molecule antagonists, cell-based qHTS assay (AID 1963588). Also: nearly all actives have a fitted effect of over 40% in size. In a few lines:
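CHRM1-CHO calcium-flux assay, antagonist mode. Cells were seeded 18 h, dye-loaded 1 h at 37 C and given compound for 5 min at RT, then acetylcholine was added at 50nM. FDSS fluorescence was read 3 min; 15 concentrations, three runs.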

Experiment [15] has the same target. Nature of the experiment: Cholinergic receptor muscarinic 1 (CHRM1) small molecule agonists, cell-based qHTS assay (AID 1963589). Also: nearly all actives have a fitted effect of over 35% in size. In a few lines:
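Agonist-mode qHTS in CHO cells stably carrying human muscarinic M1. Intracellular calcium is tracked by fluorescence every second after compound transfer; each compound runs at 15 concentrations in three independent runs.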

Experiment [16] is described as follows: cAMP Responsive Elements (CRE) small molecule agonists, cell-based qHTS assay (AID 1963590). In a few lines: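 Agonist mode qHTS in CRE-bla HEK 293T cells: compounds dosed from DMSO for 3 h at 37 C/5% CO2, followed by LiveBLAzer B/G FRET substrate for 2 h at room temperature.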
Experiment [17] can be described thus: cAMP Responsive Elements (CRE) small molecule antagonists, cell-based qHTS assay (AID 1963591; active = well fitted inhibition curve with a large enough effect in the signal ratio in the repeat runs, not every such curve was filed as active; the % refers to the signal ratio). Summed up:
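Antagonist mode: test compounds are co-incubated with the adenylyl cyclase activator NKH477 (0.25 uM final) on CRE-bla HEK293T cells for 3 h at 37 °C, followed by LiveBLAzer substrate loading.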

The target in experiment [18] is Beta-2 adrenergic receptor (Homo sapiens) (UniProt P07550). The experiment in a line: Adrenergic beta2 receptor (ADRB2) small molecule antagonists, cell-based qHTS assay (AID 1963592). Also: series mostly up to about 92 µM; nearly all actives have a fitted effect of over 50% in size. In a few lines: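 Cells (CHO, stable ADRB2 overexpression) incubated 18-20hr at 37C; compounds added from DMSO; agonist mix (1nM isoproterenol, 100uM IBMX, 25uM Ro-20-1724) added; 0.5hr RT; d2-cAMP and anti-cAMP-cryptate added; 1hr RT; 665/615 nm read.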
Chain of Beta-2 adrenergic receptor (Homo sapiens) (P07550 whole entry, looked up): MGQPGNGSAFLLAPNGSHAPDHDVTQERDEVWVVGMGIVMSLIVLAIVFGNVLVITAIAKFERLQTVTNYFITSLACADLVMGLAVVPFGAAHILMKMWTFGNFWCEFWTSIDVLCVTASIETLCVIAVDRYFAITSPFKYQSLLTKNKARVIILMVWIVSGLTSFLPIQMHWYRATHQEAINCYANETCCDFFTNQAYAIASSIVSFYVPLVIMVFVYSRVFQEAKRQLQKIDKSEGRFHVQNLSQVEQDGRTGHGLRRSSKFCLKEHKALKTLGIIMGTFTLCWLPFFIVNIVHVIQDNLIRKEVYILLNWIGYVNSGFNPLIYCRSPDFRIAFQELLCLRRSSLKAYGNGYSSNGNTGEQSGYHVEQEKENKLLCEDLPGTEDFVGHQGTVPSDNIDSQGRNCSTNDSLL

For experiment [19], the target named is D(2) dopamine receptor (Homo sapiens) (UniProt P14416). The experiment in a line: Dopamine D2 receptor (DRD2) small molecule agonists, cell-based qHTS assay (AID 1963594). Also: nearly all actives have a fitted effect of over 35% in size. Summed up:
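HEK293 cells stably expressing human DRD2, pre-treated with PDE inhibitor Ro20-1724 (0.1 mM final) and compound 10 min at room temperature, then stimulated with NKH477 (200nM […]) for 30 min. cAMP read by HTRF (665/620 nm).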

Experiment [20] has the same target. Nature of the experiment: Dopamine D2 receptor (DRD2) small molecule antagonists, cell-based qHTS assay (AID 1963595; active = well fitted inhibition curve with a large enough effect in the signal ratio in the repeat runs, with a control signal flat; the % refers to the signal ratio). In a few lines:
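HEK293 cells stably expressing DRD2 were preincubated with 0.1 mM Ro20-1724, then with compound for 10 min at room temperature. Cells were stimulated with 200 nM NKH477 plus 12 nM quinpirole for 30 min, and cAMP was read by HTRF.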

Chain of Gonadotropin-releasing hormone receptor (Homo sapiens) (P30968 whole entry, looked up): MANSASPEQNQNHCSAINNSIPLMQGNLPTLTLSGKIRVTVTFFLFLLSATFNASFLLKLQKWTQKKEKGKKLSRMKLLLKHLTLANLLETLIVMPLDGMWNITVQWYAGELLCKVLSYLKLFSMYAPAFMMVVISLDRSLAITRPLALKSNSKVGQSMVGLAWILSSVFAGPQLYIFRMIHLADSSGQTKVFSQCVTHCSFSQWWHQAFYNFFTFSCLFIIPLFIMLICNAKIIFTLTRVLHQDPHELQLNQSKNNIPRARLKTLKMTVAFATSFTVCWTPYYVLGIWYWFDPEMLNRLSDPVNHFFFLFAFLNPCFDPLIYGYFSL
Chain of 5-hydroxytryptamine receptor 2A (Homo sapiens) (P28223 whole entry, looked up): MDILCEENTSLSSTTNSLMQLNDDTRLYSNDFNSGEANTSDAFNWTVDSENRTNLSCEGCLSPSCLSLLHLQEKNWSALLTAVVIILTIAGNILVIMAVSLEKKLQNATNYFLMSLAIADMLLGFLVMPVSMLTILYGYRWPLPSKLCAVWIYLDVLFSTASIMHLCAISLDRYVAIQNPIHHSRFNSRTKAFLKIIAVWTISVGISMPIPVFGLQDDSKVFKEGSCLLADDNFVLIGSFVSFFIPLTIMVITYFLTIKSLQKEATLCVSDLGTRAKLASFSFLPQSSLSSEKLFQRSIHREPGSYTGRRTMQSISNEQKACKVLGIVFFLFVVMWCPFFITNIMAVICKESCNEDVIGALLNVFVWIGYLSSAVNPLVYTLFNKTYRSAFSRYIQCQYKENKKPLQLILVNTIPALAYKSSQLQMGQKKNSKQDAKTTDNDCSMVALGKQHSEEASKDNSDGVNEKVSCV
Chain of KiSS-1 receptor (Homo sapiens) (Q969F8 whole entry, looked up): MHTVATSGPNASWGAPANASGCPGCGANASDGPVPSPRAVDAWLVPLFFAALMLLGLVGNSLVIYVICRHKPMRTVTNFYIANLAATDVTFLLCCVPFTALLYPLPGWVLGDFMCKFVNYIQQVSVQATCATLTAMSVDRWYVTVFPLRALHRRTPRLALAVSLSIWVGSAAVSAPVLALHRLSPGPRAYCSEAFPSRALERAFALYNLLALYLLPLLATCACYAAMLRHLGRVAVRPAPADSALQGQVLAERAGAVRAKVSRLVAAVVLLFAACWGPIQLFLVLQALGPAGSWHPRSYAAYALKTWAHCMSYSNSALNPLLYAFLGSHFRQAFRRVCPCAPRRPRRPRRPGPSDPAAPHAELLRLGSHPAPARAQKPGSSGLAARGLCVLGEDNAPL
Chain of Muscarinic acetylcholine receptor M1 (Homo sapiens) (P11229 whole entry, looked up): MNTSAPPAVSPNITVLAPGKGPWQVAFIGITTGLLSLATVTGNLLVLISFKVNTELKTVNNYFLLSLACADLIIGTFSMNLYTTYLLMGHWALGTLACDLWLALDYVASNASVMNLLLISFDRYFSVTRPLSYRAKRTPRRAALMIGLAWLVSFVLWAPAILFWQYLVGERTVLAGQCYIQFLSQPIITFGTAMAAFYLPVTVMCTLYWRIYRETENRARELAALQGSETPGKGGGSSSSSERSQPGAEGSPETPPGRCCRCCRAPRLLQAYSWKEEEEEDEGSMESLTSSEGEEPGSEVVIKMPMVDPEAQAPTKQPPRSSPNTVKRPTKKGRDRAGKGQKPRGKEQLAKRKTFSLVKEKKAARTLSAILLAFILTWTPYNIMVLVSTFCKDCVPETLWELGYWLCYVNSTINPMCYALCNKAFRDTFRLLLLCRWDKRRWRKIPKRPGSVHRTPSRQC
Chain of D(2) dopamine receptor (Homo sapiens) (P14416 whole entry, looked up): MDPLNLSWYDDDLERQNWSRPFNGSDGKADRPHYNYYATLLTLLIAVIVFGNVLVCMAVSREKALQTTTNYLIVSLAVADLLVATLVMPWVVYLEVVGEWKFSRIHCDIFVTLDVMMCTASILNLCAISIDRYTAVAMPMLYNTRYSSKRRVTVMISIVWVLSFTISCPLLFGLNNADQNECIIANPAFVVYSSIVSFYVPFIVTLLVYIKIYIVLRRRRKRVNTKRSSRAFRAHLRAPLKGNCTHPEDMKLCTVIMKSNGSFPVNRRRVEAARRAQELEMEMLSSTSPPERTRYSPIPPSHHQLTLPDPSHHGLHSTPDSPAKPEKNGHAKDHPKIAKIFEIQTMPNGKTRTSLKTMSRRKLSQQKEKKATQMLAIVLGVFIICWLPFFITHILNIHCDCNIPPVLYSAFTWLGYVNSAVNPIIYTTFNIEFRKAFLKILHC

On to `CC(C)(OOC(C)(C)c1ccccc1)c1ccccc1`, for which the Potency result in experiment [1], in experiment [3], in [4], in [5], in [6] and in experiment [7] was “inactive” throughout. In addition, the Potency entry in experiment [8], in experiment [9], in experiment [10], in [11], in experiment [12] and in experiment [13] was “inactive” each time. For the same compound, the Potency result in experiment [14], in experiment [15], in [16], in experiment [17], in [18] and in [19] was “inactive” each time. Further, the Potency entry in experiment [20] was “inactive”. Also, the Potency in experiment [2] was 21.7 µM (active).

Turning to `Clc1ccc(C(Cl)(Cl)Cl)c(Cl)c1`, the Potency entry in experiment [1], in [2], in [3], in [4], in [5] and in experiment [6] was “inactive” in each case. Moreover, the Potency result in experiment [7], in experiment [8], in experiment [9], in experiment [10], in experiment [11] and in experiment [12] was “inactive” in each case. Besides, the Potency entry in experiment [13], in [14], in [15], in experiment [16], in experiment [17] and in experiment [18] was “inactive” in each case. Moreover, the Potency result in experiment [19] and in experiment [20] was “inactive” throughout.

With `CN(C)NC(=O)CCC(=O)O`, the Potency entry in experiment [1], in [2], in experiment [3], in experiment [4], in experiment [5] and in experiment [6] was “inactive” each time. The Potency entry in experiment [7], in experiment [8], in [9], in experiment [10], in experiment [11] and in experiment [12] was “inactive” in each case. The Potency result in [13], in experiment [14], in experiment [15], in [16], in experiment [17] and in experiment [18] was “inactive” in each case. For the same compound, the Potency entry in [19] and in [20] was “inactive” throughout.

Consider `N#Cc1ccncc1`, for which the Potency entry in experiment [1], in experiment [2], in [3], in experiment [4], in [5] and in [6] was “inactive” throughout. Moreover, the Potency entry in [7], in experiment [8], in [9], in experiment [10], in experiment [11] and in experiment [12] was “inactive” in each case. Moreover, the Potency result in experiment [13], in experiment [14], in [15], in experiment [16], in experiment [17] and in experiment [18] was “inactive” in each case.

As to `CC(Cl)CCl` (stereo unspecified), the Potency result in experiment [1], in [2], in experiment [3], in experiment [4], in experiment [5] and in experiment [6] was “inactive” in each case. Further, the Potency result in experiment [7], in experiment [8], in experiment [9], in experiment [10], in experiment [11] and in experiment [12] was “inactive” in each case. The Potency result in [13], in experiment [14], in experiment [15], in experiment [16], in experiment [17] and in experiment [18] was “inactive” throughout.

For the compound `CN(C)[C@@H]1C(=O)C(C(N)=O)=C(O)[C@@]2(O)C(=O)C3=C(O)c4c(O)cccc4[C@@](C)(O)[C@H]3C[C@@H]12`, the Potency result in experiment [1], in experiment [2], in experiment [3], in experiment [4], in experiment [5] and in experiment [6] was “inactive” each time. In addition, the Potency entry in experiment [7], in [8], in experiment [9], in [10], in [11] and in experiment [12] was “inactive” throughout. Moreover, the Potency result in [13], in experiment [14], in experiment [15], in experiment [16], in experiment [17] and in experiment [18] was “inactive” throughout. For the same compound, the Potency entry in experiment [19] and in experiment [20] was “inactive” throughout.

Consider `N#Cc1ccccn1`, for which the Potency result in experiment [1], in experiment [3], in [4], in experiment [5], in [6] and in experiment [7] was “inactive” in each case. The Potency result in experiment [8], in experiment [9], in [10], in experiment [11], in experiment [12] and in experiment [13] was “inactive” in each case. In addition, the Potency result in [14], in experiment [15], in experiment [16], in experiment [17], in experiment [18] and in experiment [19] was “inactive” each time. For the same compound, the Potency entry in [20] is “inactive”. In [2], the Potency was 63.7 µM (active) and inactive.

On to `Cc1cnc(C2=NC(C)(C(C)C)C(=O)N2)c(C(=O)O)c1` (stereo unspecified), for which the Potency entry in experiment [1], in [2], in experiment [3], in experiment [4], in experiment [5] and in experiment [6] was “inactive” each time. Moreover, the Potency entry in experiment [7], in [8], in experiment [9], in experiment [10], in [11] and in experiment [12] was “inactive” each time. For the same compound, the Potency entry in experiment [13], in experiment [14], in [15], in experiment [16], in [17] and in experiment [18] was “inactive” each time. Also, the Potency entry in experiment [19] and in [20] was “inactive” in each case.
